Bioassay records: PubChem, National Center for Advancing Translational Sciences (NCATS)
Only some compounds are listed: those with a hit (about 1.2% of all), similar ones and a draw of the others.
MmCpn inh – Inhibitors of TCP-1 ring complex (TRiC) of Methanococcus maripaludis (MmCpn): qHTS. purified Mm-Cpn ATPase, ADP Transcreener TR-FRET. Potency, µM (highest dose often 76.9 µM), most hits filed as inhibitors. actives 0.031% (n = 330,000); note: nearly all actives have a fitted effect of over 80% in size
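ATP (10 uM final) was added to archaeal chaperonin (25 nM final) after 10 min exposure to test compound at 37°C; after 30 min further incubation, ADP was detected by competitive TR-FRET.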
gsp antag – qHTS for Antagonists of gsp, the Etiologic Mutation Responsible for Fibrous Dysplasia/McCune-Albright Syndrome: qHTS | actives 0.4% (n = 340,000) | gsp-mutant cells, cAMP HTRF, 30 min | Potency, µM (top dose mostly 76.9 µM), usual class: inhibitors | AID 624288, 2012; calls by dose curve; cell line not stated here;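 note: intracellular cAMP measured with PDE inhibitor Ro 20-1724 present during compound exposure; nearly all actives have a fitted effect of over 65% in size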
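G418-selected cells were plated in DMEM/10% FBS for 16-24 h at 37C, then treated with compounds plus the PDE inhibitor […] (300 uM solution added) for 30 min at 37C. Intracellular cAMP was measured by HTRF after 30 min lysis at room temperature.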
RXFP1 antagonist – qHTS Assay for Antagonists of the Relaxin Receptor RXFP1; Relaxin receptor 1 (Homo sapiens), Q9HBX9; HEK293-RXFP1, relaxin-stimulated cAMP HTRF, 30 min; hits give low values; activity change, negative = inhibition, % at 57.5 µM; actives 0.59% (n = 350,000); AID 1259400, 2018;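 active = activity change of -60% or lower, but not beyond a set lower limit; inconclusive = change between -60% and -40%, or beyond the set limit; inactive = change above -40%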
Target sequence (Q9HBX9 whole entry, looked up): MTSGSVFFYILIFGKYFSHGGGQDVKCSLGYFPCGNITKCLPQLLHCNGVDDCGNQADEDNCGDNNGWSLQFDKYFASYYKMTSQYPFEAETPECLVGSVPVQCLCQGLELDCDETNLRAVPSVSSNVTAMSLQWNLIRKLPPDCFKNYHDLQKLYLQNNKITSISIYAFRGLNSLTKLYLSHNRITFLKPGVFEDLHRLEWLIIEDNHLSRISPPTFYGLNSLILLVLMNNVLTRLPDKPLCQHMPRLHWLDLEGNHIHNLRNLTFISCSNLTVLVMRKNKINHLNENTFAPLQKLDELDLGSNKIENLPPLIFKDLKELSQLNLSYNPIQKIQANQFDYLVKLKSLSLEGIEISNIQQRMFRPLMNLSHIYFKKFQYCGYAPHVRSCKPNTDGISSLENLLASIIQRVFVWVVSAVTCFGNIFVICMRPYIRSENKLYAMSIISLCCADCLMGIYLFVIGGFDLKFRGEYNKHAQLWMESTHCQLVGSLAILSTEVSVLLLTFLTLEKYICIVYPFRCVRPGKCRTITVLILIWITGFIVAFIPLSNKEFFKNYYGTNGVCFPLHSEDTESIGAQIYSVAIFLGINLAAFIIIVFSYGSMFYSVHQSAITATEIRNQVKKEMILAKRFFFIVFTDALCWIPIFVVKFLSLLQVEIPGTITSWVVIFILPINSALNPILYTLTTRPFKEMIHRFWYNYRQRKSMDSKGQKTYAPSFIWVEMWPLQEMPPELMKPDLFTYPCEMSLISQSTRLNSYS
CCT modulator – High-Throughput Screening for Modulators of Cytosolic Chaperonin Activity. activity change, % (no concentration beside the values), hits read low. AID 651819, 2012. actives 0.3% (n = 360,000). purified chaperonin ATPase assay, HTRF ADP detection, 30 min; in the data active = activity change below about -30%
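Enzyme 40 or 20 nM (batch-dependent) in Tris pH 7.4/KCl/MgCl2/DTT; cpd 76 uM single point; ATP 10 uM; 30 min 37 °C; Transcreener ADP HTRF detection, 30 min RT; ratio 665/615.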
RXFP1 ag – qHTS Assay for Agonists of the Relaxin Receptor RXFP1 | Relaxin receptor 1 (Homo sapiens), Q9HBX9 | HEK293T-RXFP1 cAMP TR-FRET, 30 min; response scale: percent of porcine relaxin response, buffer zero | Potency, µM (top dose mostly 57.5 µM), hits mostly activators | actives 0.3% (n = 370,000) | AID 2676, 2010; note: nearly all actives have a fitted effect of over 60% in size
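HEK293T cells stably expressing RXFP1 were pretreated with the PDE4 inhibitor Ro 20174, exposed to compounds for 30 min at 37C, lysed, and cAMP was read by TR-FRET. Data normalized to buffer (basal) and 29 nM porcine relaxin (100%).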
gsp ag – qHTS for Agonist of gsp, the Etiologic Mutation Responsible for Fibrous Dysplasia/McCune-Albright Syndrome: qHTS; gsp mutant cells, cAMP HTRF, 30 min; Potency, µM (series often up to 76.9 µM), usual class: activators; actives 0.13% (n = 340,000); AID 624287, 2012; active = well fitted activation curve with a large enough effect; inconclusive = small, poorly fitted or top-dose-only effect, or another doubt; inactive = no such curve, though single readings can be large or run the other way; cell line not stated here;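 note: phosphodiesterase inhibitor Ro 20-1724 added with compounds to block cAMP breakdown; nearly all actives have a fitted effect of over 60% in size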
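Cells in DMEM/10% FBS with G418 were pretreated with compounds in DMSO plus […] (300 uM stock) for 30 min at 37C. cAMP was measured by HTRF (cAMP-d2 plus anti-cAMP antibody-K) after 30 min at room temperature.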
Large screens that a line does not name were inactive. Unless noted, calls come from the whole dose curve; as a rule, active = well fitted curve in the direction sought with a large enough effect; inconclusive = small, poorly fitted or top-dose-only effect, or another doubt; inactive = no such curve, though single readings can be large; an effect the other way counts as inactive or inconclusive.

CCC(=O)Nc1nnc(S(=O)(=O)N(C)Cc2ccc(Cl)cc2)s1	none (no result: MmCpn inh, gsp antag, CCT modulator, gsp ag)
COC(=O)c1sccc1NC(=O)CNC(=O)c1ccccc1	CCT modulator -76
O=C(NCc1ccc(Cl)cc1)C1CCCN(c2nc3ccccc3n3cccc23)C1 (stereo not given)	RXFP1 antagonist -64 (no result: MmCpn inh, gsp antag, CCT modulator, gsp ag)
O=C(NC1CC1)C1CCN(S(=O)(=O)c2cc([N+](=O)[O-])ccc2Cl)CC1	none
Cc1ccc(N(Cc2cccs2)C(=O)COc2ccccc2[N+](=O)[O-])cc1	none (no result: MmCpn inh, gsp antag, CCT modulator, gsp ag)
O=C(CS)Nc1ccccc1	none (no result: MmCpn inh, gsp antag, CCT modulator, RXFP1 ag, gsp ag)
COc1cc(/C=C(\C#N)c2nc3ccc(C)cc3[nH]2)cc([N+](=O)[O-])c1O	gsp antag 25µM
O=C(COC(=O)[C@@H]1CC(O)CN1S(=O)(=O)c1ccccc1[N+](=O)[O-])c1ccccc1 (stereo not given in full)	none
CC(C)(C)OC(=O)N1CCC(c2c(C(=O)N3CCN(c4ccccn4)CC3)cnn2-c2ccccc2Cl)CC1	none (no result: MmCpn inh, gsp antag, CCT modulator, gsp ag)
CC(C)(C)c1ccc(C(=O)NCC(c2cccs2)S(=O)(=O)c2ccc(F)cc2)cc1 (stereo not given)	none (no result: MmCpn inh, gsp antag, RXFP1 antagonist, CCT modulator, gsp ag)
Cc1cc(C)cc(C(=O)NCCc2sc(-c3ccc(F)cc3)nc2C)c1	none (no result: MmCpn inh, gsp antag, CCT modulator, gsp ag)
CCN(CC)CC(O)Cn1c2ccccc2c2ccccc21 (stereo not given)	none
COc1ccc(C)cc1S(=O)(=O)N(CC(=O)NC1CCCC1)c1ccc(F)cc1	none
CC(OC(=O)c1ccc2c(c1)OCCO2)C(=O)NC1CCCCC1C (stereo not given)	RXFP1 antagonist -72
O=C(Cn1cc(C(F)(F)F)ccc1=O)N/N=C/c1ccc(O)cc1	CCT modulator -39
Cc1cccc(C(=O)NC(=S)NNC(=O)c2ccc(Cl)cc2)c1	RXFP1 antagonist -96.5
COc1ccc(CSc2nnc(Cc3sc(-c4ccccc4)nc3-c3ccccc3)o2)cc1	MmCpn inh 35.5µM
CCCN1C(=O)S/C(=C/c2ccc(N3CCOCC3)o2)C1=O	RXFP1 antagonist -91.9
COc1ccc2c(c1)CC(C(=O)NCCN1CCN(c3cccc(C)c3C)CC1)CO2 (stereo not given)	none (no result: MmCpn inh, gsp antag, CCT modulator, gsp ag)
Cc1ccc(NC(=O)c2cnc(SCC(=O)N3CCCc4ccccc43)n(C)c2=O)cc1	none (no result: MmCpn inh, gsp antag, CCT modulator, gsp ag)
CCOC(=O)c1nc2sc3c(c2c(=O)n1C(C)C(=O)OCC)CCCC3 (stereo not given)	RXFP1 antagonist -61
COc1cc(C=C2CCC/C(=C\c3ccc(O)c(OC)c3)C2=O)ccc1O	RXFP1 antagonist -95.2 (no result: MmCpn inh, gsp antag, CCT modulator, RXFP1 ag, gsp ag)
Cc1nn(CC(=O)N2CCC(C)CC2)c(=O)c2cccn12	RXFP1 antagonist inconclusive, CCT modulator -55.0, gsp ag inconclusive
Cc1cc(NCc2ccccc2Cl)n2cnnc2n1	none (no result: MmCpn inh, gsp antag, CCT modulator, gsp ag)
O=C(NNC(=S)Nc1ccc(Cl)cc1)c1cccs1	CCT modulator -71
CC(C)Cn1c(-c2ccccc2Cl)nc2ccccc21	none (no result: MmCpn inh, gsp antag, CCT modulator, gsp ag)
Cc1ccc(CN2CC(C(=O)Nc3ccc(C)c(S(=O)(=O)N4CCCCC4)c3)CC2=O)cc1 (stereo not given)	CCT modulator -40.9 (no result: MmCpn inh, RXFP1 ag)
COc1ccc(CCNc2oc(COc3ccc(Cl)cc3)nc2C#N)cc1OC	RXFP1 antagonist -64 (no result: MmCpn inh, gsp antag, CCT modulator, gsp ag)
CCCCN(C)CCCNC(=O)c1cn(C)c2ccc(S(=O)(=O)N(C)C3CCCCC3)cc2c1=O	CCT modulator -54
